# Results published in PubChem BioAssay AID463190 (Sanford-Burnham Center for Chemical Genomics, 2010).
# The whole screen tested about 330,000 compounds, of which about 7,300 (2.2%) were called active. The sample holds actives, similar compounds and a random draw of the others, so the mix is not that of the screen. Unmarked numbers belong to inactive results.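 How the source made its calls: active means inhibition of at least 40%; inactive means the rest.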
# Assay: growth inhibition of tim10-1 ts yeast – luminescence, uHTS, primary screen (AID 463190);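 further: mutant grown at 25 °C; 0% = DMSO wells with yeast and 100% = wells holding no yeast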
# Conditions: S. cerevisiae tim10-1 ts strain growth, BacTiter-Glo, 24 h; at 20 µM; active compounds read high
row,Compound,inhibition
1,CCOc1ccc(OCC)c(-c2c(=O)n(OCc3ccc(Cl)cc3)c3ccccc3[n+]2[O-])c1,26.2%
2,CC(C)c1nccn1S(=O)(=O)c1cc([N+](=O)[O-])ccc1Cl,43.6% (active)
3,CC(C)CNS(=O)(=O)c1ccc(CCC(=O)NCc2ccc(Cl)cc2)cc1,8.22%
4,Fc1cccc2ncnc(OCc3ccccc3)c12,5.91%
5,CCCCn1ccnc1C(=O)c1cccc(S(=O)(=O)N2c3ccccc3CC2C)c1 (configuration not stated),29.3%
6,NC(=O)C1CCN(C(=O)/C(=C/c2ccco2)NC(=O)c2ccccc2)CC1,-8.85%
7,O=C(O)CCCCCCCCc1cn(CN2C(=O)c3ccccc3C2=O)nn1,-13.2%
8,Cc1cc(C(=O)OCC(=O)Nc2ccc(F)c(F)c2)c(C)o1,-15.7%
9,CCc1cccc(CC)c1NC(=S)NCc1ccc2[nH]c(C)cc2c1,48.6% (active)
10,CC1=CC(C)(C)Nc2ccc(OC(=O)CN3C(=O)C4CCCCC4C3=O)cc21 (configuration not stated),42.7% (active)
11,O=S(=O)(Nc1cc(Cl)ccc1N1CCOCC1)c1ccccc1Cl,12%
12,Cc1cccc([C@@H]2[C@@H]3C(=O)N(C)C(=O)[C@@H]3[C@@H]3C(=O)Nc4ccccc4C(=O)N23)c1,5.99%
13,S=c1[nH]nc(-c2ccco2)n1/N=C/c1ccc(Br)s1,22.5%
14,CN1CCN(c2ccccc2NC(=O)COc2ccc(C3CCCCC3)cc2)CC1,42.9% (active)
15,COc1ccc(-c2cn[nH]c2-c2ccc(OC)cc2)cc1,38.8%
16,O=C(Cn1cnc2c(OCc3ccccc3)ncnc21)NCc1nc2ccccc2[nH]1,-4.29%
17,CCc1ccccc1NC(=O)Cc1cn(C)c2ccccc12,24.8%
18,Cc1ccc(-c2cc(C(=O)N3CCc4ccccc4C3)no2)cc1,18.4%
19,CC(NC(=O)CN(C)S(=O)(=O)c1ccc(F)cc1)C1CC2CCC1C2 (configuration not stated),25.6%
20,COc1ccccc1CC(NC(C)=O)C(=O)NC1CCN(C(=O)Nc2ccccc2Cl)CC1 (configuration not stated),12%
21,COc1cccc(CN(C)CC2CCCN(CCc3ccc(Cl)cc3)C2)c1OC (configuration not stated),-21.5%
22,Nc1c(C(=O)O)cnn1-c1ccccc1,2.2%
23,Cc1cc(-c2nnc(CCC(=O)NC(c3ccccc3)c3ccccc3)o2)no1,-7.23%
24,O=C(Nc1ccncc1)c1ccccc1[N+](=O)[O-],0.557%
25,OC1CCCN(c2ncnc3c2nnn3Cc2c(F)cccc2Cl)C1 (configuration not stated),14.9%
26,CS(=O)(=O)c1ccc(Cl)c(NC(=O)COC(=O)c2cccc(S(=O)(=O)N3CCCC3)c2)c1,-30.8%
27,COC(=O)c1ccc(NC(=O)c2ccccc2NS(=O)(=O)c2ccccc2)cc1,40.3% (active)
